# Source: PubChem (several laboratories)
# zVAD death inh: blocks zVAD induced death of L929 cells; L929 zVAD necroptosis rescue, ATP luminescence, 24 h; with zVAD 60 µM; 220,000 compounds, 0.38% hits; viability rescue, % at 10 µM;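 active means activation, scaled between plate controls, above about 75%, limit read from the data; inactive means activation under that limit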;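 further: 0% = zVAD with DMSO and 100% = DMSO alone without zVAD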
# S1P4 agonist: activates the human S1P4 receptor. O95977. S1P4-expressing cell line, agonist reporter assay. activation, % at 4.98 µM. 220,000 compounds, 0.35% hits; in the data active means activation above about 11%;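 further: 0% = DMSO vehicle and 100% = reference agonist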
# TNF necrop inh: TNF-alpha cell death inhibition in Jurkat FADD-/- cells; Jurkat FADD-/- TNF necroptosis rescue, ATP luminescence, 24 h; 0 = TNF only, 100 = no-TNF cells; activation (protection from cell death), % at 10 µM; 220,000 compounds, 0.068% hits;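 active means activation, meaning protection from cell death, of at least 50% relative to plate controls; inactive means activation below 50%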;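 further: necroptosis triggered by 40 ng/mL TNF-alpha added together with compound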
# Hsp70 act: switches on Hsp70 transcription. 200,000 compounds, 0.04% hits. activation, % at 10 µM. HeLa Hsp70 promoter luciferase reporter, luminescence; scaled: vehicle 0, proteasome-inhibitor control 100%;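 active means activation above the mean across all tested compounds plus 3 SD, cutoff set per campaign, cut at about 5.5% in these data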;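 further: 100% = MG132 at 30 µM as the positive control and 0% = DMSO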
# S1P4 antagonist: blocks the human S1P4 receptor; O95977; S1P4-expressing cells, antagonist mode, reporter read-out; inhibition, % at 4.98 µM; 220,000 compounds, 0.26% hits; in the data active means inhibition above about 29%;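 further: 0% = wells stimulated with agonist and 100% = vehicle wells without agonist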
# HSV augment: HSV replication enhancement; HSV replication augmentation in cells, fold increase; maximum fold increase; 220,000 compounds, 0.005% hits; in the data active means maximum fold increase above about 1.5; inconclusive means no clear call, values can overlap the other calls; tested in PC3 cells
# S1P4 ag conf: confirmation of human S1P4 receptor agonists | 740 compounds, 7% hits | S1P4 agonist cell-based reporter assay | AID 1523 | activation, % at 4.98 µM | shares compounds with S1P4 agonist; in the data active means activation above about 12%;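 further: 0% = vehicle and 100% = full reference agonist response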
# S1P1 agonist: human S1P1 agonism as S1P4 agonist counter-screen; shares compounds with S1P4 agonist; S1P1 agonist cell-based assay, activation; activation, % at 4.98 µM; 740 compounds, 4% hits; AID 1563; in the data active means activation above about 21%;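 further: 0% = vehicle wells and 100% = reference agonist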
# Target sequence (P21453 whole entry, looked up): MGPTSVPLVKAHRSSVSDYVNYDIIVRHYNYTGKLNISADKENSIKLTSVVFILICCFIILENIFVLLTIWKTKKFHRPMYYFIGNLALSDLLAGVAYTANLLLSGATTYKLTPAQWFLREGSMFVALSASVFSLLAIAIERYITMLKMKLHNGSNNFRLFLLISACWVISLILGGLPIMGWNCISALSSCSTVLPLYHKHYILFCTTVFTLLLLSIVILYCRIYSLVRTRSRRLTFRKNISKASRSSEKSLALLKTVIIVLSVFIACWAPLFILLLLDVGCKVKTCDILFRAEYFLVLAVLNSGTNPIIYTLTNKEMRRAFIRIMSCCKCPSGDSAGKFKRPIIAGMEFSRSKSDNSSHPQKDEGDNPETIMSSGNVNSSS
# The depositor's hits bear a star; i = inactive; ? = inconclusive; / = no result given. Hits are enriched below; roughly 1% of the tested compounds scored in any of these assays.
SMILES,zVAD death inh,S1P4 agonist,TNF necrop inh,Hsp70 act,S1P4 antagonist,HSV augment,S1P4 ag conf,S1P1 agonist
CN(C)/N=C/C=C1\CCC/C(=C/c2cccs2)C1=O,2,0,-6,/,7,i,/,/
CC(C)NC(=O)C1CCN(C(=O)c2cc3sccc3n2Cc2ccc(F)cc2)CC1,1,16*,-8,0,2,i,0,7
Cc1ccc(/C=C/C(=O)NCc2ccc(S(N)(=O)=O)cc2)o1,2,12*,1,0,11,i,-2,-2
Cc1cc(=S)cc(C)n1CCO,/,11*,1,0,-2,i,-1,1
Cc1ccc(NC(=O)c2ccc(OC(=O)CCN3C(=O)c4ccccc4C3=O)cc2)cc1,0,11*,1,0,1,i,1,-7
O=C(NCCCCO)c1ccc2c3c(cccc13)CC2,1,-1,1,0,2,i,/,/
CCn1cc(C(=O)NC(C)C23CC4CC(CC(C4)C2)C3)cn1 (stereo not drawn),2,-2,1,0,-17,i,/,/
N#CCSc1nnc(N)s1,3,1,1,0,-20,i,/,/
CCCc1cc(=O)[nH]c(SCC(=O)c2cc(C)n(CC(F)(F)F)c2C)n1,2,0,-1,0,0,i,/,/
CCOC(=O)C1=C(O)/C(=C\c2ccc(CNS(=O)(=O)c3ccc(Br)cc3)o2)N=C1C,1,0,4,0,-9,?,/,/
COC(=O)CS(=O)(=O)c1nnc([C@H](Cc2ccccc2)NC(=O)OC(C)(C)C)o1,1,-2,-10,0,-1,i,/,/
Cc1ccc(S(=O)(=O)N(C)C)cc1NC(=O)COC(=O)c1n[nH]c(=O)c2ccccc12,10,25*,0,0,-10,i,0,-3
CC(=N[C@@H]1CCCC[C@H]1N=C(C)c1ccccc1O)c1ccccc1O,/,0,1,0,4,i,/,/
CCOC(=O)c1c(NC(=O)CN2CCCc3ccccc32)sc(C(C)=O)c1C,0,16*,2,0,-3,i,-2,4
CC(C)(C)CC(C)(C)c1ccc(O)c(CN2CCN(CCC#N)CC2)c1,-1,1,0,0,-5,i,/,/
Cc1nn(C)cc1/C=N/NC(=S)Nc1ccc(Cl)cc1Cl,/,15*,0,0,-89,i,0,5
O=C(Nc1ccccn1)C(=O)Nc1ccccn1,0,0,-1,/,-9,i,/,/
Cc1ccc(C(N)=S)c(C)c1,0,17*,-5,0,4,i,-2,1
COc1ccc(-c2nnc(Nc3ccc(CC(N)=O)cc3)c3ccccc23)cc1,41,1,-5,0,2,i,/,/
CC(C)CC(=O)NS(=O)(=O)c1ccc(NS(C)(=O)=O)cc1,2,17*,0,0,2,i,-2,1
CCCCC(=O)NCCc1ccc(OC)cc1,-1,26*,1,0,-2,i,-2,-4
O=C1NC(c2ccco2)Nc2sc3c(c21)CCN(Cc1ccccc1)C3 (stereo not drawn),0,15*,0,0,-31,i,0,6
O=S(=O)(NC1CCCCC1Nc1ccccc1)c1ccccc1 (stereo not drawn),0,16*,1,0,-12,i,-2,3
O=S(=O)(NC1CCCCC1NS(=O)(=O)c1ccc(F)cc1)c1ccc(F)cc1 (stereo not drawn),-1,15*,-1,0,-12,i,-2,-1
COc1cc2c3nnc(-c4ccc(F)cc4)c-3cn(Cc3ccc(F)cc3)c2cc1OC,6,1,-14,0,3,i,/,/
SMILES,zVAD death inh,S1P4 agonist,TNF necrop inh,Hsp70 act,S1P4 antagonist,HSV augment,S1P4 ag conf,S1P1 agonist
CC(C)C1CC(CCN)(Cc2ccccc2)CCO1 (stereo not drawn),-2,-1,4,0,-27,i,/,/
CCOc1ccccc1OCCCCCc1c(C)n[nH]c1C,-1,11*,-1,0,0,i,11*,3
C=CCn1c(COc2cc(C)ccc2C(C)C)nnc1SCC(=O)c1c(N)n(C)c(=O)n(C)c1=O,0,13*,1,0,-7,i,0,1
O=C(COc1cccc2cccnc12)N/N=C1\SCC(=O)N1Cc1ccccc1,1,-2,0,0,-8,i,/,/
O=C(CN1CCN(c2ccccc2O)CC1)Nc1ccc2c(c1)CCC2,4,13*,4,0,-3,i,-1,0
O=C(COC(=O)c1c2c(nc3ccccc13)CCN(Cc1ccccc1)C2)Nc1c(F)cccc1F,2,58*,-15,0,-1,i,-3,-5
Cc1cc(C(=O)N/N=C/c2cc([N+](=O)[O-])ccc2O)c2ccccc2n1,0,22*,-4,0,-10,i,-2,-1
Cc1nc(Cl)c2c(n1)NC1=C(O2)C(=O)CCC1,0,14*,0,0,-3,?,-2,4
CCCn1c(/C=N/Nc2nc3ccccc3[nH]2)nc2ccccc21,56,3,-17,0,-32,i,/,/
O=C(O)c1[nH]c2ccccc2c1C=NCc1ccccc1Cl,4,0,0,0,2,i,/,/
CCC1Oc2nc(SC)nnc2-c2ccccc2N1C(=O)c1ccccc1 (stereo not drawn),1,-2,-3,0,10,i,/,/
CC1CCCCN1C(=O)COC(=O)/C=C/c1ccc2ccccc2n1 (stereo not drawn),9,1,0,0,-2,i,/,/
O=S(=O)(c1ccc(N2CCC(c3ccc(Cl)cc3)=N2)cc1)N(CCO)CCO,4,21*,10,0,-22,i,21*,69*
CCOc1ccc(NC(=O)Nc2cccn(Cc3ccccc3)c2=O)cc1,0,38*,-4,0,-10,i,-1,0
COc1cc(/C=N/N2C(=O)C3C4c5ccccc5C(c5ccccc54)C3C2=O)ccc1O (stereo not drawn),-1,1,-3,-1,-17,i,/,/
COc1cc(C(=O)NCc2ccncc2)cc(OC)c1OC,26,14*,0,0,-11,i,-2,-2
Cc1oc2cc(OC(=O)c3ccco3)ccc2c(=O)c1-c1nc2ccccc2n1C,/,12*,-1,0,-13,i,-2,-3
